# Laboratory results published in PubChem BioAssay (NCI).
# The panel holds about 83,000 compounds, 20% with a hit somewhere; the sample as a whole holds those more often.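 Method: cells in 96-well plates; compound added at one concentration; 48 h incubation; percent growth measured; values under 10 scored active.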 Active and inactive are the calls of the source.
# Tested on: HL-60(TB) leukemia
# Assay: NCI-60 one-dose screen, 48 h (100 = growth as untreated, 0 = no growth, -100 = all killed)
# Conditions: 10 µM unless noted
row,SMILES,growth
1,Cc1ccc(OCCn2ccc(=O)n(CCOc3ccc(Cl)cc3C(=O)c3cc(C)cc(C)c3)c2=O)cc1,33.4% (inactive)
2,Cc1nc2ccccc2c(C(=O)O)c1O,186% (inactive)
3,CCOC(=O)C1=C(C)N=c2s/c(=C\c3cc(Cl)ccc3O)c(=O)n2C1c1ccc(OC)cc1 (stereo not drawn),98% (inactive)
4,Cc1ccc2c(n1)C[C@H](C(C)(C)O)CC[C@H]2C,103% (inactive)
5,N#CCCN1C/C(=C/c2ccccc2)C(=O)/C(=C/c2ccccc2)C1,43.2% (inactive)
6,Oc1c(CN2CCOCC2)cc(COCc2ccccc2)c2cccnc12,0.702% (active)
7,Cc1ccsc1C(=O)CC(=O)C(F)(F)C(F)(F)C(F)(F)F,107% (inactive)
8,Cn1cc(-c2ccc3occ(-c4cccc(-c5ccncc5)c4)c3n2)cn1,2.9% (active)
9,COc1ccc2c(c1)CC[C@@H]1[C@@H]2CC[C@]2(C)[C@@H](O)C(=O)C[C@@H]12,108% (inactive)
10,Nc1ccccc1-c1n[nH]c(=O)[nH]c1=O,105% (inactive)
11,CCN(CC)CCNc1ccc(CO)c2sc3ccccc3c(=O)c12,60.8% (inactive)
12,COc1ccc(C(=O)c2nc3ccccc3n2CC(=O)c2ccc(F)cc2)cc1,79.5% (inactive)
13,CCn1c(=S)[nH]c2c(=O)n(C)c(=O)n(C)c21,100% (inactive)
14,Oc1ccc(-c2nc(-c3ccc4oc5ccc(-c6[nH]c(-c7ccc(O)cc7)nc6-c6ccccc6)cc5c4c3)c(-c3ccccc3)[nH]2)cc1,39.9% (inactive)
15,CCCCCCCCCCCCCCCc1ccc(C(=O)C[n+]2ccccc2)cc1,-69.3% (active)
16,O=C1CS/C(=N/c2nnc(-c3ccc(O)cc3)s2)N1,98.8% (inactive)
17,Cn1cc(-c2cc3ncnc(Nc4ccc(CC(=O)Nc5cc(C(C)(C)C)nn5C)cc4)c3s2)cn1,63.4% (inactive)
18,O=Cc1c[nH]c2ccc(NC(=O)OCc3ccccc3)cc12,200% (inactive)
19,S=c1cc(S)c2cc(Br)ccc2[nH]1,101% (inactive)
20,O[C@@H]1CCO[C@H](c2ccc3ccccc3c2)C1,102% (inactive)
21,c1ccc(-c2nn(-c3ccccc3)[n+](-c3ccccc3-c3ccccc3)n2)cc1,-31.4% (active)

row,SMILES,growth
1,COc1cc(-c2nc3ccccc3[nH]2)ccc1OCC(=O)N=Nc1c(O)[nH]c2ccccc12,79.8% (inactive)
2,COC(=O)c1c2c(c(C)[n+]([O-])c1C)C(=O)C(NCc1ccccc1)=CC2=O,-2.98% (active)
3,CCOC(=O)c1cn2ncnc(Oc3ccc(NC(=O)NCCN(CC)CC)c(Cl)c3)c2c1C,100% (inactive)
4,O=[N+]([O-])c1ccc(CO)cc1,96.7% (inactive)
5,Nc1nc(N=Nc2ccc(O)cc2)cc(=O)[nH]1,95.6% (inactive)
6,COc1cc(/C=C/C(=O)c2cc(-c3ccc(F)cc3)ccc2O)cc(OC)c1OC,39.5% (inactive)
7,Brc1ccc(/C=C(/C2=NCCN2)n2ccc3ccccc32)cc1,26.2% (inactive)
8,CN(C)c1cc(NN=C(c2ccc(O)cc2)c2ccc(O)cc2)c([N+](=O)[O-])cc1[N+](=O)[O-],127% (inactive)
9,CC[C@]12C=CCN3CC[C@@]4(c5ccc(OC)cc5N(C)[C@H]4[C@@](O)(C(=O)OC)[C@@H]1OC(=O)CCC(=O)O[C@H]1CC[C@H]4[C@@H]5CC[C@H]6CC(=O)CC[C@]6(C)[C@H]5CC[C@]14C)[C@@H]32,-38.2% (active)
10,COc1ccc(C/C(C)=C(/c2ccc(OCCN(C)C)cc2)c2ccc(OC(=O)NCc3ccccc3)cc2)cc1,45.1% (inactive)
11,ClC(Cl)c1nc(-c2ccccc2)nc2cc(-c3ccccc3)nn12,94.9% (inactive)
12,CCNC(=O)N1CCc2c(Br)c3c(c(OC)c2C1Cc1ccc(OC)cc1)OCO3 (stereo not drawn),7.48% (active)
13,COc1cc(N=Nc2cc(Cc3ccc(N(C)C)cc3)c(N)cc2N(C)C)c2ncccc2c1,-55.5% (active)
14,CCOC(=O)C1=C(C)NC(=O)NC1c1c(Cl)n(CCCl)c2ccccc12 (stereo not drawn),117% (inactive)
15,Cn1cc(/C=C2/C(=O)Nc3ccccc32)c2ccccc21,85.8% (inactive)
16,CC1CCC2(OC1)OC1CC3C4CC=C5CC(O)CCC5(C)C4CCC3(C)C1C2C (stereo not drawn),91.9% (inactive)
17,COc1ccc(-c2csc(NC(=O)CN3CCN(CCO)CC3)n2)cc1NS(=O)(=O)c1cccc2c(N(C)C)cccc12,93.8% (inactive)
18,Cc1cc2c(-c3nc4ccccn4c3NC3CCCCC3)c(O)c(O)cc2c(O)c1-c1c(C)cc2c(-c3nc4ccccn4c3NC3CCCCC3)c(O)c(O)cc2c1O,29.1% (inactive)
19,Cc1nn(-c2ccc(Cl)cc2)c(=O)n1CCN1CCOCC1,105% (inactive)
20,Cc1cc(-c2cc(C)c(O)c(C)c2)cc(C)c1O,63.6% (inactive)
21,COc1ccc2[nH]c(-c3ccccc3)cc2c1,60.7% (inactive)

row,SMILES,growth
1,Cc1cc(NN=C(c2ccc(O)cc2)c2ccc(O)cc2)c([N+](=O)[O-])cc1[N+](=O)[O-],66.9% (inactive)
2,C[C@@H]1C[C@H]2C(=O)O[C@@H](C)[C@H](NC(=O)[C@H](Cc3cc(F)cc(F)c3)NC(=O)Nc3ccc(C4CC4)cc3F)C(=O)N3CCC[C@H]3C(=O)N3CCCC[C@H]3C(=O)N[C@@H](C)C(=O)N2C1,20.9% (inactive)
3,Cc1c(C(=O)Nc2nc(-c3ccccc3)cs2)nnn1-c1cccc2ccccc12,54.4% [50 µM] (inactive)
4,O=C(c1ccc(Cl)cc1Cl)N1c2ccccc2Sc2ccccc21,35.8% (inactive)
5,CC1(C)CC[C@]2(C(=O)Nc3ccccn3)CC[C@]3(C)C(=CC[C@@H]4[C@@]5(C)C/C(=C/c6cccnc6)C(=O)C(C)(C)[C@@H]5CC[C@]43C)[C@H]2C1,1.84% (active)
6,CN1C(N2CCN(S(=O)(=O)c3ccccc3)CC2)=NS(=O)(=O)c2ccccc21,116% (inactive)
7,CC1(C)C(=NO)C(C)(C)C1=NO,113% (inactive)
8,C#CCOC(=O)[C@]1(C)CCC[C@]2(C)[C@H]3C[C@H]4C(C(C)C)=C[C@]3(CC[C@H]21)[C@@H]1C(=O)CCC(=O)[C@@H]14,64.7% (inactive)
9,CC(C)C1CCCCC1O (stereo not drawn),193% (inactive)
10,OCCN1CCN(CC/C=C2/c3ccccc3Sc3ccc(C(F)(F)F)cc32)CC1,73.1% (inactive)
11,COc1ccc(N=C(c2ccccc2)C2C(=O)c3ccccc3C2=O)cc1,61.3% (inactive)
12,COc1cc(-c2nc3ccc(C)cc3[nH]2)ccc1OCC(=O)N=Nc1c(O)[nH]c2ccc(Cl)cc12,-55.6% (active)
13,CCC([N+](=O)[O-])S(=O)(=O)c1ccc(C)cc1 (stereo not drawn),132% (inactive)
14,CC(=O)Oc1ccc(/C=N/NC(N)=S)nc1,64.3% (inactive)
15,CCC[CH2][Sn]1([CH2]CCC)[O]C2C(CO)OC(n3ccc(N)nc3=O)C2[O]1 (stereo not drawn),-36.6% (active)
16,CC(=O)n1cc([C@H]2CC[C@H](c3cn(C(C)=O)c4ccccc34)c3c2[nH]c2ccccc32)c2ccccc21,111% (inactive)
17,Cn1c2ccccc2c2nn(Cc3ccccc3)c(=O)nc21,110% (inactive)
18,N#Cc1c(-c2ccccc2)cc(-c2ccccc2)n(CCCCC(=O)NO)c1=O,11% (inactive)
19,Cc1ccc(Nc2cc(N)nc(N)n2)cc1,99.6% (inactive)
20,COc1cccc(/C=N\Nc2ccc([N+](=O)[O-])cn2)c1O,57.5% (inactive)
21,Cc1ccccc1SSc1ccccc1C,99.6% (inactive)

row,SMILES,growth
1,CCN(CC)c1ccc(C(O)C2=CC(=O)c3ccccc3C2=O)cc1 (stereo not drawn),-1.99% (active)
2,CC(Cl)(CCl)CS(=O)(=O)c1ccc(Cl)cc1 (stereo not drawn),87.2% (inactive)
3,C#CCOC(=O)C(N)CS (stereo not drawn),120% (inactive)
4,O=C(Nc1cccnc1Nc1ccc(Cl)cc1)c1cn(Cc2cccc(Oc3ccccc3)c2)nn1,12.9% (inactive)
5,O=C(C(=O)N1CCCCC1)c1ccc(OC2OC(CO)C(O)C(O)C2O)cc1 (stereo not drawn),77.8% (inactive)
6,CCN(CC)CCOc1nc2c3ccc(Cl)cc3nn2c2ccccc12,19.5% (inactive)
7,COc1ccc(C2=NNC(c3ccc(Oc4nc5c(c(=O)n(C)c(=O)n5C)n4C)c(OC)c3)C2)cc1 (stereo not drawn),90.6% (inactive)
8,N#C/C(=C\c1ccc(-c2cc(C(F)(F)F)ccc2Cl)o1)c1nc(-c2ccco2)cs1,89.2% (inactive)
9,Cc1c(-c2ccc(-c3ccccc3F)cc2)nc2ccc(F)cc2c1C(=O)O,5.22% (active)
10,COc1ncc(-c2ccc3nccc(C#CCCCCC(=O)O)c3c2)cc1NS(=O)(=O)c1ccc(F)cc1F,26.8% (inactive)
11,O=C(c1ccccc1)N(C(=S)NCCc1ccc(Cl)cc1)c1ccccc1,54.4% (inactive)
12,O=C(/C(=C\c1ccc([N+](=O)[O-])cc1)S(=O)Cc1ccc(F)cc1)c1ccc(F)cc1 (stereo not drawn),5.72% (active)
13,O=C(N/N=C/c1cc(Cl)ccc1O)c1ccccc1Nc1ccnc(C(F)(F)F)c1,39.3% (inactive)
14,NC(=NCCCOc1ccc(Cl)cc1)Nc1ccc(Cl)cc1,95.3% (inactive)
15,NC(C(=O)O)c1ccc([N+](=O)[O-])cc1 (stereo not drawn),95.8% (inactive)
16,O=C(/C=C/c1cccc([N+](=O)[O-])c1)c1ccc(Nc2nc(Nc3ccc(F)cc3)nc(Nc3ccc(Cl)cc3)n2)cc1,-42.1% (active)
17,COC(=O)c1c2c(c(C)[n+]([O-])c1C)C(=O)C(NCc1ccc(F)c(Cl)c1)=CC2=O,-54.6% (active)
18,O=C(/C=C(/C=C/c1csc2ccccc12)OB(F)F)/C=C/c1csc2ccccc12,2.68% (active)
19,COC(OC)c1ccccc1,77.6% (inactive)
20,CC1(C)C(=O)/C(=C\c2cccnc2)C[C@]2(C)[C@H]3CC=C4[C@@H]5C[C@@](C)(C(=O)O)CC[C@]5(C)CC[C@@]4(C)[C@]3(C)CC[C@@H]12,104% (inactive)
